# A selection: hits, their analogues and other compounds. The true share with any hit is near 4.7%.
# RecA splice inh: Mtb RecA intein splicing inhibition | P9WHJ3 | cell-free RecA intein splicing, fluorescence | inhibition, % (test concentration not listed) | 290,000 compounds, 0.75% hits | AID 2221; in the data active means inhibition above about 30%;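 further: 0% = vehicle wells and 100% = reference inhibitor control wells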
# VHR inh abs: blocks human VHR1 dual specificity phosphatase; recombinant VHR phosphatase, pNPP absorbance; inhibition, % at 13.3 µM; AID 1654; 290,000 compounds, 0.52% hits; in the data active means inhibition above about 50%
# Target sequence (P51452 whole entry, looked up): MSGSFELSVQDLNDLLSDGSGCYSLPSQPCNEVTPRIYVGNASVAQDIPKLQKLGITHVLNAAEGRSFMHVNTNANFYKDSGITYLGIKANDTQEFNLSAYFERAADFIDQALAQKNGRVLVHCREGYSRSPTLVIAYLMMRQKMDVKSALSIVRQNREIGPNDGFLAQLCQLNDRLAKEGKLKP
# 3CLpro inhibitor: SARS-CoV 3CLpro protease inhibition | 290,000 compounds, 0.14% hits | recombinant SARS-CoV 3CLpro, quenched FRET peptide cleavage | inhibition, % at 6 µM; in the data active means inhibition above about 12%
# CCHFV vOTU inh: CCHFV vOTU protease inhibition; 370,000 compounds, 0.55% hits; inhibition, % at 11.5 µM; Pep-AMC fluorescence; further: 0% = vehicle wells with enzyme and 100% = no enzyme wells
# Mtb FBA inh: Mtb fructose-bisphosphate aldolase inhibition; P9WQA3; purified M. tuberculosis FBA, fluorescence read-out; inhibition, % at 1 µM; 360,000 compounds, 2.3% hits; AID 588726; in the data active means inhibition above about 27%;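 further: 0% = vehicle and 100% = reference inhibitor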
# Target sequence (P9WQA3 whole entry, looked up): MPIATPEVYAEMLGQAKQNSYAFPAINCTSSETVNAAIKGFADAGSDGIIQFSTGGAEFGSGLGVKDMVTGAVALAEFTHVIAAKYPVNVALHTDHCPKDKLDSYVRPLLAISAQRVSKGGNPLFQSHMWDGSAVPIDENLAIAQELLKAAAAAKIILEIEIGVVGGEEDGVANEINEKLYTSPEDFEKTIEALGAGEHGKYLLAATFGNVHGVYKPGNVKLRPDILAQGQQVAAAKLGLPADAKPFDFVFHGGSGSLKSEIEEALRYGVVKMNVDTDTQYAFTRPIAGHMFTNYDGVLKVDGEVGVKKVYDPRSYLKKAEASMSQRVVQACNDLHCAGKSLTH
# GDH-TPI counter-1: inhibits GDH-TPI coupling enzymes, artifact for Mtb FBA screen; GDH-TPI coupled enzyme counterscreen, NADH absorbance; inhibition, % at 4.8 µM; 360,000 compounds, 1.2% hits; AID 588335;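 further: 0% = DMSO wells and 100% = wells lacking the enzyme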
# Mtb FBA confirm: Mtb FBA inhibition, confirmed | inhibition, % at 1 µM | shares compounds with Mtb FBA inh | purified M. tuberculosis FBA, fluorescence read-out | 5,600 compounds, 78% hits | AID 651616; in the data active means inhibition above about 27%;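 further: 0% = vehicle wells and 100% = reference inhibitor wells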
# GDH-TPI counter-2: counter-screen for M. tuberculosis FBA inhibitors: GDH-TPI coupled enzyme inhibition; shares compounds with Mtb FBA inh; GDH-TPI coupled enzyme counterscreen, fluorescence; inhibition, % at 1 µM; 5,600 compounds, 81% hits; AID 652141; in the data active means inhibition above about 10%
# Active calls of the source: *; x = not tested or not shown; + = active, no number. Unless noted, no stated cut-off is given here; in the data, active means inhibition above about 30%; inactive means the rest.
SMILES,RecA splice inh,VHR inh abs,3CLpro inhibitor,CCHFV vOTU inh,Mtb FBA inh,GDH-TPI counter-1,Mtb FBA confirm,GDH-TPI counter-2
CCCNC(=O)c1c(N)n(Cc2ccc3c(c2)OCO3)c2nc3ccccc3nc12,-2,-16,-6,x,0,5,x,x
CNc1nc(-c2cccs2)cc(C(F)(F)F)c1C#N,x,13,3,-41,58*,-2,78*,54*
COc1cccc(NC(=O)Cc2nnc(SCC(=O)c3ccccc3)n2C)c1,3,9,-7,13,83*,5,161*,122*
COc1ccc(S(=O)(=O)N(C)C[C@@H]2Oc3c(NS(C)(=O)=O)cccc3C(=O)N([C@@H](C)CO)C[C@H]2C)cc1,x,x,x,2,-1,6,x,x
CC(NC(=O)c1ccc2c(c1)C(=O)N(Cc1cccnc1)C2=O)c1ccccc1 (configuration not stated),-6,-17,4,4,-3,-4,x,x
Nc1c(C(=O)NCC2CCCO2)c2nc3ccccc3nc2n1/N=C/c1ccncc1 (configuration not stated),x,x,x,-3,1,1,x,x
COC(=O)c1ccc2nc(-c3ccc(S(C)(=O)=O)cc3)cn2c1,-4,-1,-1,-30,36*,-6,141*,142*
COc1ccc2nc3oc(C(=O)N4CCC5(CC4)OCCO5)cc3cc2c1,1,21,-1,-25,50*,13,187*,156*
Cc1cc(=O)oc2cc(OCC(=O)N3CCC(C(N)=O)CC3)ccc12,10,4,1,0,27*,20,+,+
O=C(c1ccc(F)cc1)C1CCN(C(=O)Nc2ccc(F)cc2F)CC1,-4,12,1,10,1,-5,x,x
CS(=O)(=O)c1ccc(-c2cnc3c(NC=O)cc(-c4ccsc4)cn23)cc1,x,x,x,4,29*,19,167*,136*
CC1(C)Cc2nc(NC3CCCCC3)c(C#N)cc2CO1,6,-8,4,-24,36*,11,127*,111*
C=CCN1[C@H](C)[C@H](c2ccccc2)Oc2cc(Br)ccc2S1(=O)=O,x,x,x,-5,x,x,x,x
Cc1c(Cc2ccccc2)c(=O)oc2c(C)c(OCC(=O)N3CCC(C(=O)O)CC3)ccc12,1,1,0,-49,107*,21,60*,32*
CC1(C(=O)O)CCN1C(=O)c1cccc(C(F)(F)F)c1 (configuration not stated),x,x,x,8,-1,3,x,x
COc1ccc(CC(NC(C)=O)C(=O)NC2CCN(c3ncccc3[N+](=O)[O-])CC2)cc1 (configuration not stated),-2,22,2,0,-4,-4,x,x
O=C(NN=Cc1ccco1)c1cccnc1,x,x,x,7,x,x,x,x
O=C1CC(C(=O)Nc2ccccc2)C2(CCCCC2)O1 (configuration not stated),1,0,-1,2,50*,2,3,-4
CC(=O)Nc1ccc(S(=O)(=O)c2c(N)n(CCN3CCOCC3)c3nc4ccccc4nc23)cc1,-6,23,0,-26,60*,26,170*,129*
COc1ccc(OC)c(/C=N/NC(=O)C(=O)N/N=C/c2cc(OC)ccc2OC)c1,-4,x,4,-6,2,13,x,x
CN1CC=C2C(C#N)=C(N)C(C#N)(C#N)C(c3ccncc3)C2C1 (configuration not stated),-75,-12,1,x,20,7,x,x
O=C(COc1ccccc1Cl)NCCNC(=O)c1ccccn1,-5,33,-5,-16,2,0,x,x
Cc1ccc2c(c1)=NC(=O)/C(=C/c1c(O)[nH]c(=O)[nH]c1=O)C=2,-24,11,0,10,35*,1,95*,65*
Cc1ccc(S(=O)(=O)N2CCC3(CC2)OCCO3)cc1,-2,32,0,4,0,6,x,x
CC(C)CCNC(=O)C1CC(=O)N(CCc2ccccc2)C1 (configuration not stated),1,18,2,1,3,9,x,x
SMILES,RecA splice inh,VHR inh abs,3CLpro inhibitor,CCHFV vOTU inh,Mtb FBA inh,GDH-TPI counter-1,Mtb FBA confirm,GDH-TPI counter-2
COc1ccc(C(=O)CC(c2ccccc2)S(=O)(=O)c2ccc(C)cc2)cc1 (configuration not stated),1,-6,-1,x,x,x,x,x
COc1ccc(-c2cn3cccnc3n2)cc1NC(=O)C1CCCC1,3,10,-5,-29,16,23,x,x
C=CCn1cc(-c2cccc(Cl)c2)cc(C#N)c1=O,-8,-11,-2,-26,28*,2,69*,48*
CCOC(=O)c1c(C)oc2ccc(OS(C)(=O)=O)cc12,-3,-4,-4,13,-2,-7,x,x
CCOc1cc(-c2cc(-c3ccc(N)cc3)nc(N)c2C#N)ccc1O,-100,25,1,-2,29*,29,52*,45*
Cc1cc(OC(C)C(=O)NCCCn2ccnc2)c2c(C)cc(=O)oc2c1 (configuration not stated),-2,16,0,-49,96*,0,+,+
Cc1cccc2cc(C#N)c(NCCCn3ccnc3)nc12,-36,50,5,-27,39*,-3,152*,139*
C1CN(CCN2CCOCC2)CCN1,-4,31,2,x,1,12,x,x
O=C(O)C1CCCCC1C(=O)NCc1ccc2c(c1)OCO2 (configuration not stated),0,11,-2,-3,90*,-3,+,162*
CCOC(=O)Cn1c(-c2ccccn2)nc2ccccc21,-1,13,0,4,35*,10,91*,79*
CC1=C(C(=O)OCC2CCCO2)C(c2ccncc2)C2=C(CC(C)(C)CC2=O)N1 (configuration not stated),-74,-11,0,-36,38*,-1,59*,58*
O=C1c2cccc3cccc(c23)C(=O)N1c1ccccn1,1,-9,-2,-22,51*,9,-16,-16
COC(=O)C[C@@H]1C=C[C@H](NC(=O)c2ccccc2)[C@@H](CO)O1,x,x,x,8,x,x,x,x
O=C(/C=C/C=C/c1ccccc1)CC1(O)C(=O)N(CCc2ccccc2)c2ccccc21 (configuration not stated),10,14,8,12,-1,17,x,x
COc1cc2sc(-c3ccc(S(C)(=O)=O)cc3)c(C#CCO)c2cc1OC,x,x,x,-13,54*,27,112*,87*
CC1(C(=O)Nc2cccnc2)Cc2c(-c3ccc4c(c3)OCO4)ccnc2O1 (configuration not stated),x,x,x,-9,37*,7,43*,30*
CN(C)c1ccc(-c2nc3cc(N)ccc3o2)cc1,-45,35,3,-63,36*,49*,70*,55*

# From PubChem
